The record followed here is ChEMBL document CHEMBL3988442, “University of Dundee, Small-Polar-MMV Screening Library” (2021).

Holding throughout (parameters): scale not given: direction of the effect not stated beside the values
For assay [1], the target named is Protein translocase subunit SecA (Escherichia coli (strain K12)) (UniProt P10408). Briefly: Assay to Identify E. coli SecA ATPase Inhibitors. In kind it is functional. Conditions: 30 µM.
In assay [2] the target is T1, Ubiquitin-activating enzyme e1, putative (Leishmania donovani (strain BPK282A1)) (UniProt E9BSI1).
T1 sequence (whole entry): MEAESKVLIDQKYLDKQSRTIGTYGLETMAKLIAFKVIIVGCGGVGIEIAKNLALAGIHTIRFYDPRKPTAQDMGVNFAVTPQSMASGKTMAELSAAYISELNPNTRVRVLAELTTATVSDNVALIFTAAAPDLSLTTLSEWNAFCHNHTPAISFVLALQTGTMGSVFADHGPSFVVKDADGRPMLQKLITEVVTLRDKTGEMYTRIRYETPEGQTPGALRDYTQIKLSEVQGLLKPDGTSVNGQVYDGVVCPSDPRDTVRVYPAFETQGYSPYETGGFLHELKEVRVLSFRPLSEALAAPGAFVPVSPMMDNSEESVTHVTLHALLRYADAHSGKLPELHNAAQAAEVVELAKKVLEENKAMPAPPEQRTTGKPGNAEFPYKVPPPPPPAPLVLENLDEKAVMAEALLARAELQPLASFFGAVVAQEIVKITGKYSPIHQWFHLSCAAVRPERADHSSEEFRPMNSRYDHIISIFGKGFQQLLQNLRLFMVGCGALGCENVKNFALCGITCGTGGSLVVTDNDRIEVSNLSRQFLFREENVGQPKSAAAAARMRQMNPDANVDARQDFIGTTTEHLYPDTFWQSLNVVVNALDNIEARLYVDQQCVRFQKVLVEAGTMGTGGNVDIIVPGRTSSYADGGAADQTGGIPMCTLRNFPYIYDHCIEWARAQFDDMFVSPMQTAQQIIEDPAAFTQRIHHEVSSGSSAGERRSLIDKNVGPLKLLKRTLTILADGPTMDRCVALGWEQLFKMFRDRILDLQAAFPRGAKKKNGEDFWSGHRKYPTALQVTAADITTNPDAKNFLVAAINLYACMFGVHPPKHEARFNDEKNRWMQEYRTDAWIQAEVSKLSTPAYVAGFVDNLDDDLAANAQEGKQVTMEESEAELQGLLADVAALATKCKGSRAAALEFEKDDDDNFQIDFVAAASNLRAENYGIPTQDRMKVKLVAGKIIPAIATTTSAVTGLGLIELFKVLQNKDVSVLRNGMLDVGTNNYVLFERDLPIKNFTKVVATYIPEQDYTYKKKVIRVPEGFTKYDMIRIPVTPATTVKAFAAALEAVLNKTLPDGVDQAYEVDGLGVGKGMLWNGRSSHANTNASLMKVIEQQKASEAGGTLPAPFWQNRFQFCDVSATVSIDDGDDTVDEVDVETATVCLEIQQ
The assay is described as follows: Leishmania donovani Ubiquitin Activating Enzyme (LdE1). Conditions: 30 µM. Format: functional.

The target of assay [3] is AMP-activated protein kinase, AMPK (Homo sapiens) (UniProt P54646+O43741+P54619+Q9UGJ0+Q9Y478+Q13131+Q9UGI9). Briefly: AMP-dependent Kinase enzyme assay. An in vitro enzyme assay that detects ADP turnover that is directly proportional to AMPK activity. This uses naive AMPK that is activated during the assay with MK-8722. In kind it is functional. Conditions: 30 µM.
Assay [4] has as its target Sialic acid-binding Ig-like lectin 9 (Homo sapiens) (UniProt Q9Y336). The assay is described as follows: Hs-Siglec9 ALPHAscreen SOP 20170721. Conditions: 10 µM. (In Alpha technology, singlet oxygen from a donor bead excites a nearby acceptor bead.)
The test system of a further assay is Trypanosoma cruzi. Briefly: Trypanosoma cruzi phosphomannomutase and mannose-1-phosphate guanylyltransferase assay. In kind it is functional. The following applies: 10 µM.
Assay [5] has as its target T2, Arginase-2, mitochondrial (Homo sapiens) (UniProt P78540).
T2 sequence (whole entry): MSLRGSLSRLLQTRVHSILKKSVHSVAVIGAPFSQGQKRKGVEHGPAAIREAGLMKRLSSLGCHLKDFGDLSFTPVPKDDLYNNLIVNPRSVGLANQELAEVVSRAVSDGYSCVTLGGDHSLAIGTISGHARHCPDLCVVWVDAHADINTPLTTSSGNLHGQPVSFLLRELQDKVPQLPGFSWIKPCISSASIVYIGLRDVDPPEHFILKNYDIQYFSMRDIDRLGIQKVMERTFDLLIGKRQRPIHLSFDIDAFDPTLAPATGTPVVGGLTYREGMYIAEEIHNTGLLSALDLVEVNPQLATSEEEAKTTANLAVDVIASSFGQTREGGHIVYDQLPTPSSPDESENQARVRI
Briefly: in vitro enzyme assay to detect the production of urea directly proportional to the activity of Arginase II. Note: in the data most compounds retested in dose-response had high values. The following applies: 33.3 µM. Format: functional.

For assay [6], the target named is T3, Proteasome subunit beta (Trypanosoma cruzi) (UniProt O96673).
T3 sequence (whole entry): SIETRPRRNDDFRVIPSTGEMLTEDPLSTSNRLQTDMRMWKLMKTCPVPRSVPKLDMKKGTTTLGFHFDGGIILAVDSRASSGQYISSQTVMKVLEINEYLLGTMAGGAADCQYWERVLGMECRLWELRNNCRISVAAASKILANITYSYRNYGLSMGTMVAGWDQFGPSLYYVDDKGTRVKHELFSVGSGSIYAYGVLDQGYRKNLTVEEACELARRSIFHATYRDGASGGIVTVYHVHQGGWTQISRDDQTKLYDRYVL
Briefly: Trypanosoma cruzi proteasome chymotrypsin-like activity (TcProtChymo) assay. Note: in the data most compounds retested in dose-response had high values. In kind it is functional. The following applies: 9.37 µM.

The species named for another assay is Homo sapiens. The assay is described as follows: To identify inhibition of the IFN signalling (Jak-Stat) pathway via expression of an eGFP reporter gene under the control of an IFN-stimulated response element (ISRE) containing MxA promoter. Format: functional. The following applies: 30 µM. Background: In a reporter assay the amount or activity of a reporter protein is the signal.

Assay [7] has as its target T4, Tyrosyl-tRNA synthetase, putative (Trypanosoma cruzi (strain CL Brener)) (UniProt Q4DSP6).
T4 sequence (whole entry): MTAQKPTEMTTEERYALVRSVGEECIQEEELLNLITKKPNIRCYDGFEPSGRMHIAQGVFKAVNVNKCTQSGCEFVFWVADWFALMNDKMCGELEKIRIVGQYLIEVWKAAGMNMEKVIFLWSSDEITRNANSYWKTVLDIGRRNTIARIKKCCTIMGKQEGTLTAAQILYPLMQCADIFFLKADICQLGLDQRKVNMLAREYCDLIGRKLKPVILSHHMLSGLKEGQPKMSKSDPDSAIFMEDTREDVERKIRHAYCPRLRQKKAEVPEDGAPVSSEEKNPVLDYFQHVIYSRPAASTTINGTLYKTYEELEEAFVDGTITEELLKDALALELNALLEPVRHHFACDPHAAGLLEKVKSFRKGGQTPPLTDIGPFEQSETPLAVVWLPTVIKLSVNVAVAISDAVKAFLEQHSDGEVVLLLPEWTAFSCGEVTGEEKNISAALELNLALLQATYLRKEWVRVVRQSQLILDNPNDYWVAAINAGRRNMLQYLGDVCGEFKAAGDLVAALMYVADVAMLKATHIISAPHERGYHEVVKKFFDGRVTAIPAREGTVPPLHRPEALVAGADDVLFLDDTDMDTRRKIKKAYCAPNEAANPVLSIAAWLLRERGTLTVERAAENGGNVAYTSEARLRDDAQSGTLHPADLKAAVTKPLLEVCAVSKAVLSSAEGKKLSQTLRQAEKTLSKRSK
Briefly: Trypanosoma cruzi tyrosyl tRNA synthetase (TcYRS) _High Tyrosine SOP. Note: in the data most compounds retested in dose-response had high values. In kind it is functional. Conditions: 30 µM.

Assay [8] addresses T4, Tyrosyl-tRNA synthetase, putative (Trypanosoma cruzi (strain CL Brener)). The assay is described as follows: Trypanosoma cruzi tyrosyl tRNA synthetase (TcYRS) SOP. Format: functional. Conditions: 30 µM.
Assay [9] deals with Chromo domain-containing protein 1 (Saccharomyces cerevisiae (strain ATCC 204508 / S288c) (Baker's yeast)) (UniProt P32657). Briefly: ScCHD-1 Enzyme Inhibition Assay. Note: in the data most compounds retested in dose-response had high values. Format: functional. Conditions: 30 µM.
Chain of Chromo domain-containing protein 1 (Saccharomyces cerevisiae (strain ATCC 204508 / S288c) (Baker's yeast)) (P32657 whole entry, the tested form may be a part): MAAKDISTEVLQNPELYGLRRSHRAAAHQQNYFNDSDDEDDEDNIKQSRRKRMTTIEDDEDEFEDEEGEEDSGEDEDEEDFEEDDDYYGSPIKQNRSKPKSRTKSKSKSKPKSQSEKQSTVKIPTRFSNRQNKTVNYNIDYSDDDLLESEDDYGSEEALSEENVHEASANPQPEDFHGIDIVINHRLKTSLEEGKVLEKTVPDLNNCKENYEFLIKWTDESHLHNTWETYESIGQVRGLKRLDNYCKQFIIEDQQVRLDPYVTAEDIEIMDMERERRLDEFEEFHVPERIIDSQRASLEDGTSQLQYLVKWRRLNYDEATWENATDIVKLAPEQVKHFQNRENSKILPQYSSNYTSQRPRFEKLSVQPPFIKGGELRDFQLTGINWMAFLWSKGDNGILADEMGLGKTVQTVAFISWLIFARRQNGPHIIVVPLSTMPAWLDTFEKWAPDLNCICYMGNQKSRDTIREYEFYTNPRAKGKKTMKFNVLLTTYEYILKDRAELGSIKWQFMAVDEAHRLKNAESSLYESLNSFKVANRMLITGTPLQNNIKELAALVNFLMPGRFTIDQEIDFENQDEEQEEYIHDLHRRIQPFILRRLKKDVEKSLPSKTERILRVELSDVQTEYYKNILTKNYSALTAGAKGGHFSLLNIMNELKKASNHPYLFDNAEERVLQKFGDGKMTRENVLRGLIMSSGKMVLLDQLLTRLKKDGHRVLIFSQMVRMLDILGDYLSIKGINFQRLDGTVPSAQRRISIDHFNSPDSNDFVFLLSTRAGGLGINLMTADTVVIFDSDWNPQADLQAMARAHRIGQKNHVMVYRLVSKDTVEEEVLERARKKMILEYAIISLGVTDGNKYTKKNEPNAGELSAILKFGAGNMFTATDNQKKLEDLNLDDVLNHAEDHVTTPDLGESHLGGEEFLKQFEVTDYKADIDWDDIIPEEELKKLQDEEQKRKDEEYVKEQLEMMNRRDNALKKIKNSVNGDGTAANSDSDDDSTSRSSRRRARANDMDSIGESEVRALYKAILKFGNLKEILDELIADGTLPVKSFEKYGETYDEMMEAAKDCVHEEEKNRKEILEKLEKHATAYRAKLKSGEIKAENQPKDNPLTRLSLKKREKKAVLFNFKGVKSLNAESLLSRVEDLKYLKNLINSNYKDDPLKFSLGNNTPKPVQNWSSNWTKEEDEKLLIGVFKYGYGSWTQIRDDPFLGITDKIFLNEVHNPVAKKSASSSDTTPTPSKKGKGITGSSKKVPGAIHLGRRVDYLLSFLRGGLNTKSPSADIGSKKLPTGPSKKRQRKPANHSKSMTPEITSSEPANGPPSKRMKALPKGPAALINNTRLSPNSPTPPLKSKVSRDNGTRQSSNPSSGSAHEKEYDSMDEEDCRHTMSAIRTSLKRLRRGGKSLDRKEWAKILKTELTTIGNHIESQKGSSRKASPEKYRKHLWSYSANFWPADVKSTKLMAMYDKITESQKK

For some of these results: Measured potencies and affinities stand elsewhere.

Chain of Protein translocase subunit SecA (Escherichia coli (strain K12)) (P10408 whole entry): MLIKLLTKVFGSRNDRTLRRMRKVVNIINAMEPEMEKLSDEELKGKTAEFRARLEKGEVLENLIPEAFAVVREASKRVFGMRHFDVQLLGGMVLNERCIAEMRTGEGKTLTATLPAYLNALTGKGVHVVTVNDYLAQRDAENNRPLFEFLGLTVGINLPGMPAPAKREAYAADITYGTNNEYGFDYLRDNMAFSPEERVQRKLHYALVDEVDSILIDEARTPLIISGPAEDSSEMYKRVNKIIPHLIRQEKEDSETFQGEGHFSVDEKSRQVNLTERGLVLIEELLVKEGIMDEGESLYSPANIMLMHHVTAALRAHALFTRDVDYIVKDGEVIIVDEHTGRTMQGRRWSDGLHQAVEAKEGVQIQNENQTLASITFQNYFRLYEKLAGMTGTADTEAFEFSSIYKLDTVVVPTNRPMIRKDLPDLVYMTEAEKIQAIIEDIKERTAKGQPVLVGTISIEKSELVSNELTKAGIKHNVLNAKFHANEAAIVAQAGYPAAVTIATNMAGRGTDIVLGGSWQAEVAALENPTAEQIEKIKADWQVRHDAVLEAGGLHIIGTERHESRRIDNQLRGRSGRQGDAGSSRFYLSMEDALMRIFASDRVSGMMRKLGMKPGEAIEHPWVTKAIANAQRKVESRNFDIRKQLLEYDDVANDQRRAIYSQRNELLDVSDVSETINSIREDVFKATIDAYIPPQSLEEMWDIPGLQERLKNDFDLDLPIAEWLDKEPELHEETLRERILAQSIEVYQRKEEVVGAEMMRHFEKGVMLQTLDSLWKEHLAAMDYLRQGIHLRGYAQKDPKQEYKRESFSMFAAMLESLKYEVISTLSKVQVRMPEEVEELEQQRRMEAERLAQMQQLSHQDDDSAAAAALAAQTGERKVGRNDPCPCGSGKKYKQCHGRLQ
Chain of Sialic acid-binding Ig-like lectin 9 (Homo sapiens) (Q9Y336 whole entry): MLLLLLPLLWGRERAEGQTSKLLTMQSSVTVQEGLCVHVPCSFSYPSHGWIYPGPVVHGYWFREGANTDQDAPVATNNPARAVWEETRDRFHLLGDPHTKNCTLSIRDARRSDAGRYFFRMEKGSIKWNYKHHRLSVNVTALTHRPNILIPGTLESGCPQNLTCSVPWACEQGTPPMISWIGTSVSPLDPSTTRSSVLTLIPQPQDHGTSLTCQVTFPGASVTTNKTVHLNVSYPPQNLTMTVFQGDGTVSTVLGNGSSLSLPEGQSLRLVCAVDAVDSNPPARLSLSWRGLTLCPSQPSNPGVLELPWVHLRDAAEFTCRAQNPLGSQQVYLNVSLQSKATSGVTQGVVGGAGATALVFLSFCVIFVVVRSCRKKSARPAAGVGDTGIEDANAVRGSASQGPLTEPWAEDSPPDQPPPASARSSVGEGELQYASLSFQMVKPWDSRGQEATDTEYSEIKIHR

With `Cc1cnn(CCNCC(=O)NCCOc2ccccc2)c1`, the Percent Effect in assay [1] is 0.828%; in [2], 21.1%; in [3], 4.84%; in assay [4], -1.9%; in the assay with Trypanosoma cruzi, -5.88%; in assay [5], 0.719%. The Percent Effect in assay [6] was 6.85%; in the assay filed under Homo sapiens, 25.5%; in assay [7] it was 4.43%; in assay [8], -6.17%; in assay [9] it was -8.28%.
On to `CN1CCOC(CNCc2nc(-c3ccccc3)cs2)C1` (stereo unspecified), for which the Percent Effect in assay [1] was -3.28%; in [2], -12.7%; in assay [3], -8.45%; in assay [4], 1.64%; in the assay on Trypanosoma cruzi, 5.95%; in assay [5], -1.9%. The Percent Effect is 1.39% in assay [6]; -25.8% in the assay listed under Homo sapiens; 1.48% in [7]; 1.27% in assay [8]; 4.02% in [9].
Take `O=C(c1ccsc1)N1CC(C(=O)N2CCOCC2)C2(CCOCC2)C1` (stereo unspecified): the Percent Effect is -0.06% in assay [1]; 2.6% in assay [2]; 3.52% in assay [3]; 3.83% in assay [4]; -6.21% in the assay on Trypanosoma cruzi; -3.23% in [5]. The Percent Effect in assay [6] was 16.5%; in the assay listed under Homo sapiens it was 7.29%; in assay [7], -29.6%; in assay [8], -1.28%; in [9], -0.146%.
Take `CC(C)NC(=O)c1ccc2c(c1)nc1n2CCN(C(C)C)C1`: the Percent Effect in assay [1] is -0.173%; in assay [2], 4%; in assay [3] it was 2.97%; in assay [4], 4.16%; with Trypanosoma cruzi it was -5.11%; in assay [5] it was -13.2%. Moreover, the Percent Effect is 19.2% in assay [6]; -1.16% in the assay filed under Homo sapiens; 6.35% in assay [7]; 7.69% in [8]; -10.7% in assay [9].
For `CCCS(=O)(=O)N1C[C@H]2OC(=O)N(CCc3cccc(Cl)c3)[C@H]2C1`, the Percent Effect is -5.06% in assay [1]; 2.67% in assay [2]; -2.35% in assay [3]; -2.36% in assay [4]; -3.21% with Trypanosoma cruzi; -2.08% in assay [5]. For the same compound, the Percent Effect was 5.93% in assay [6]; 16.4% in the assay filed under Homo sapiens; -0.546% in assay [7]; 3.7% in [8]; -2.16% in assay [9].
In the case of `Cc1cc(-c2nnn(CCC(N)=O)n2)ccc1F`, the Percent Effect in assay [1] is -3.96%; in [2], 13.7%; in [3], -6.12%; in assay [4], 8.1%; with Trypanosoma cruzi, 5.75%; in assay [5], -2.79%. Besides, the Percent Effect is 15.3% in assay [6]; 11.3% in the assay filed under Homo sapiens; 8.33% in [7]; 13.6% in assay [8]; -2.17% in assay [9].
`O=C(c1cnco1)N1CCCC(Cc2cccc3ncccc23)C1` (stereo unspecified): the Percent Effect in assay [1] is -1.91%; in assay [2], -4.05%; in assay [3] it was 15.2%; in [4] it was -0.964%; in the assay on Trypanosoma cruzi it was 7.51%; in assay [5], 0.696%. Further, the Percent Effect is 8.42% in assay [6]; 17.8% in the assay listed under Homo sapiens; 1.07% in [7]; 9.09% in [8]; -18.8% in assay [9].
Take `O=C(NCC1CC1)C1=NOC2(CCN(Cc3ccc4c(c3)OCO4)C2)C1` (stereo unspecified): the Percent Effect in [1] was -4.9%; in assay [2], 8%; in assay [3], 8.35%; in assay [4], 5%; in the assay on Trypanosoma cruzi it was -2.51%; in assay [5] it was -50.4%. The Percent Effect in assay [6] was 11.1%; in the assay filed under Homo sapiens, 0.899%; in assay [7], 0%; in assay [8], -17.5%; in assay [9], -6.02%.
Consider `CC1CCN(CCNC(=O)C2CCN(S(N)(=O)=O)CC2)CC1`, for which the Percent Effect in [1] was -1.93%; in assay [2], 9.72%; in assay [3] it was -5.79%; in [4], -4.04%; with Trypanosoma cruzi it was -3.4%; in assay [5], 1.77%. For the same compound, the Percent Effect in assay [6] is 10%; in the assay listed under Homo sapiens, 3.48%; in assay [7], 2.1%; in assay [8], 5.13%; in assay [9], -2.96%.
For the compound `CCC(C)[C@H](NC(=O)c1cc(Br)ccc1-n1cnnn1)C(=O)OC` (stereo partly specified), the Percent Effect is -3% in [1]; -1.33% in assay [2]; -6.14% in assay [3]; -6.61% in assay [4]; -2.36% in the assay on Trypanosoma cruzi; -11.1% in [5]. Moreover, the Percent Effect in assay [6] is 2.03%; in the assay listed under Homo sapiens it was -0.401%; in [7], -19.1%; in assay [8], -17.9%; in assay [9] it was 0.0287%.
Turning to `O=C(NCCCN1CCOCC1)Nc1cnc2cc(Cl)ccc2c1O`, the Percent Effect in [1] is 0.589%; in assay [2], 17.6%; in assay [3] it was 9.55%; in [4], -8.53%; in the assay on Trypanosoma cruzi, -3.16%; in assay [5], -5.34%. For the same compound, the Percent Effect in [6] is 12.8%; in the assay listed under Homo sapiens it was 31.9%; in assay [7] it was 0%; in assay [8], 1.3%; in assay [9], -6.01%.
